In the supplement of paper PMC7801607:

How the values were obtained:
CHO = experiment: % viability of CHO cells (MTT); higher = less toxic; details: 48 h
Procedure, shortened: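 After overnight attachment of CHO cells seeded at 10^6 cells/well in 200 µL, the medium was exchanged for fresh medium holding compound at 2 or 20 µM. Exposure lasted 48 h. Survival was read with the colorimetric tetrazolium (MTT) assay and expressed as percent of untreated cells.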

HepG2-A16-CD81 = experiment: % inhibition of HepG2 viability (CellTiter-Glo); higher = more toxic; details: 5 µM
[1] = test system: Plasmodium falciparum NF54 stage IV/V gametocytes; experiment: % inhibition of gametocyte viability (PrestoBlue); higher = more inhibition; details: 48 h
Procedure, shortened: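 Compound at 1 or 5 µM was incubated with Stage IV/V NF54 gametocytes (2% gametocytaemia, 5% haematocrit) for 48 h at 37 °C, stationary and hypoxic. A 2 h PrestoBlue step followed, with fluorescence read at 612 nm on transferred supernatant. Inhibition of gametocyte viability, in percent, was normalised to vehicle and kill controls from a single run.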

[2] = test system: Plasmodium falciparum NF54 asexual blood stage; experiment: % inhibition of asexual blood stage proliferation (pLDH); higher = more inhibition; details: 72 h
Procedure, shortened: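 Compound was tested at 2 or 20 µM against Plasmodium falciparum NF54 ring stages (1% haematocrit, 2% parasitaemia) for 72 h at 37 °C in 4% CO2, 3% O2 and 93% N2. Survival was read at 620 nm with the parasite lactate dehydrogenase assay, and inhibition of asexual proliferation was given as a percentage of controls.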

[3] = test system: Plasmodium falciparum NF54 stage IV/V gametocytes; experiment: % inhibition of gametocyte viability (ATP bioluminescence); higher = more inhibition; details: 24 h
Procedure, shortened: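 Compound at 1 or 5 µM was tested on stage IV/V NF54 gametocytes, enriched on density gradients and plated at 30,000 per well in 96-well plates. After 24 h at 37 °C, ATP was quantified by Promega BacTiter Glo bioluminescence. Values are percent inhibition of gametocyte viability from one run, normalised to controls.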

[4] = test system: Plasmodium falciparum NF54 stage IV/V gametocytes; experiment: % inhibition of gametocyte viability (luciferase reporter); higher = more inhibition; details: 48 h
Procedure, shortened: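 Stage IV/V gametocytes of the NF54-Pfs16-GFP-Luc line (2% gametocytaemia, 2% haematocrit) were exposed to compound at 1 or 5 µM. Incubation was 48 h at 37 °C, stationary and hypoxic. Luminescence was read on 30 µL lysate plus 30 µL Promega luciferin substrate on a GloMax-Multi+ reader with 10 s integration. Percent inhibition was normalised to DMSO and kill controls from a single run.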

[5] = test system: Plasmodium berghei ANKA liver stage in HepG2-A16-CD81; experiment: % inhibition of liver stage parasite viability (luciferase); higher = more inhibition; details: 5 µM; 48 h
Description: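 Single-concentration screen of the MMV Pandemic Response Box. P. falciparum NF54 asexual blood stages: pLDH assay, 72 h at 37 °C, 2 and 20 µM, n=2. Stage IV/V gametocytes (NF54): luciferase reporter (NF54-Pfs16-GFP-Luc, 48 h), ATP bioluminescence (24 h) and PrestoBlue (48 h) at 1 and 5 µM, n=1. P. berghei liver stage (luciferase in HepG2-A16-CD81, 48 h post infection) at 5 µM, n=4. All normalised to DMSO and kill controls as % inhibition.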
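Throughout, for % inhibition of HepG2 viability (CellTiter-Glo): HepG2-A16-CD81 hepatoma cells plated as in the liver-stage assay but without sporozoites, with DMSO wells as negative and 25 µM puromycin as positive control.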

| Structure (SMILES) | % viability of CHO cells (CHO; 2 µM) | % viability of CHO cells (CHO; 20 µM) | % inhibition of HepG2 viability (HepG2-A16-CD81) | % inhibition of gametocyte viability ([1]; 1 µM) | % inhibition of gametocyte viability ([1]; 5 µM) | % inhibition of asexual blood stage proliferation ([2]; 2 µM) | % inhibition of asexual blood stage proliferation ([2]; 20 µM) | % inhibition of gametocyte viability ([3]; 1 µM) | % inhibition of gametocyte viability ([3]; 5 µM) | % inhibition of gametocyte viability ([4]; 1 µM) | % inhibition of gametocyte viability ([4]; 5 µM) | % inhibition of liver stage parasite viability [5] |
| --- | --- | --- | --- | --- | --- | --- | --- | --- | --- | --- | --- | --- |
| COc1nc2ccc(Br)cc2cc1[C@@H](c1ccccc1)[C@@](O)(CCN(C)C)c1cccc2ccccc12 | 107% | 140% | -0.302% | < 0% | < 0% | 82.9% | 101% | < 0% | 49.3% | 14.4% | 19.2% | 31.1% |
| CC[C@H](CO)Nc1nc(NCc2ccccc2)c2ncn(C(C)C)c2n1 | 157% | 60.7% | 10.6% | < 0% | < 0% | -11.2% | 88% | 1.02% | < 0% | 6.71% | < 0% | 26.6% |
| O=C(Cc1ccccc1F)Nc1nc2ccccc2[nH]1 | 104% | 87.3% | 7.61% | 5.47% | 21.8% | 37.1% | 29.8% | < 0% | < 0% | < 0% | < 0% | -7.69% |
| CN(C)CC(=O)Nc1ccc2[nH]c(=O)c3ccccc3c2c1 | 97.8% | 109% | -2.53% | < 0% | < 0% | 24.3% | 32.5% | 11.1% | 2.31% | < 0% | 4.93% | 9.83% |
| Clc1ccc(COC(Cn2ccnc2)c2ccc(Cl)cc2Cl)c(Cl)c1 (stereo unspecified) | 89.6% | 135% | 4.88% | 10.1% | < 0% | 48.6% | 73.4% | < 0% | 20.2% | < 0% | 22.3% | 33.2% |
| Nc1nc(C(F)(F)F)cc2c1[nH]c(=O)n2Cc1ccccc1 | 89.2% | 102% | 8.47% | 2.55% | 20.9% | 2.26% | 35% | < 0% | < 0% | 18.1% | < 0% | -12.1% |
| Nc1cc(-c2nc3ccccc3[nH]2)n[nH]c1=O | 70.3% | 49.8% | 2.54% | 28.3% | 78.8% | 31.5% | 79.1% | 5.5% | < 0% | 1.36% | < 0% | 24% |
| O=C(O)CSc1cc(NS(=O)(=O)c2cccc3cccnc23)c2ccccc2c1O | 95.5% | 80.9% | 2.37% | < 0% | 29.3% | 70.5% | 81% | 0.374% | < 0% | < 0% | < 0% | 35.4% |
| CC(Cc1ccccc1)C(=O)Nc1ccc(Cl)cc1C(=O)O (stereo unspecified) | 102% | 99.8% | 5.78% | < 0% | < 0% | 35.5% | 76.5% | < 0% | < 0% | 13.7% | 11.5% | 8.73% |
| O=C(Nc1ccccc1C(=O)O)c1cccc(Oc2ccccc2)c1 | 113% | 61% | 6.41% | 37.4% | 5.84% | -5.74% | -12.5% | < 0% | < 0% | < 0% | < 0% | -3.28% |
| Cc1oncc1C(=O)Nc1ccc(C(F)(F)F)cc1 | 113% | 96.1% | -5.44% | < 0% | < 0% | 50.7% | 38% | 12% | < 0% | 23.8% | 45.6% | -59.9% |
| O=C(NC1CCCc2c1[nH]c1ccc(Cl)cc21)c1ccccn1 (stereo unspecified) | 96.3% | 102% | 20.7% | < 0% | 6.95% | 20.6% | 37.5% | < 0% | < 0% | < 0% | < 0% | 2.22% |
| Nc1cccc(-c2nc(N)nc(NC3Cc4ccccc4C3)n2)c1 | 96.5% | 75.1% | 12.8% | < 0% | < 0% | -7.13% | 22.3% | < 0% | < 0% | < 0% | < 0% | -38.1% |
| CN(C(=O)C1(c2ccc(Cl)cc2)CCC1)c1ccccc1 | 105% | 102% | -4.47% | 17.1% | 17.3% | 10.7% | 59% | < 0% | < 0% | < 0% | 1.35% | 3.18% |
| O=C(NO)C1(CS(=O)(=O)c2ccc(Oc3ccc(Cl)cc3)cc2)CCOCC1 | 108% | 76.6% | 7.05% | 22.6% | 28.2% | 28.1% | 34.1% | < 0% | < 0% | 2.48% | < 0% | 35.5% |
| Cc1cc(Nc2ccc(F)cc2)nc(SCc2nc3ccccc3[nH]2)n1 | 91.4% | 101% | 4.62% | 19% | 32.7% | -9.36% | -3.55% | 1.25% | 33.8% | < 0% | < 0% | 25.6% |
| Oc1cc(-c2cccc3ccccc23)[nH]n1 | 109% | 68.8% | 2.56% | 4.17% | 26.7% | 3.8% | -4.8% | < 0% | < 0% | < 0% | < 0% | 45.4% |
| O=C(c1nc2c(C(F)(F)F)cc(C3CC3)cn2c1Cl)N1CCN([C@H]2CC[C@H](O)CC2)C(=O)C1 | 100% | 116% | 0.895% | 28.7% | 6.18% | 14.7% | 46.1% | 10.1% | 1.45% | 3.76% | < 0% | 16.9% |
| CCc1cc(CCCOc2c(C)cc(-c3noc(C(F)(F)F)n3)cc2C)on1 | 92.1% | 110% | -0.702% | < 0% | < 0% | 40.1% | 94.3% | 7.22% | 9.64% | 8.61% | 13.1% | 28.7% |
| O=C(O)c1cc(-c2ccccc2)nc2ccccc12 | 114% | 94% | -0.148% | < 0% | < 0% | 27% | 90.2% | 1.38% | < 0% | 1.7% | < 0% | 38.5% |
| COc1cccc(N2CCN(C3=Nc4c(F)cccc4[C@H](CC(=O)O)N3c3cc(C(F)(F)F)ccc3OC)CC2)c1 | 90.8% | 116% | 5.59% | 11.1% | 1.05% | 22.9% | 84.4% | < 0% | < 0% | < 0% | 6.89% | 21.2% |
| CNCC(=O)OCc1cccnc1N(C)C(=O)OC(C)[n+]1cnn(C[C@](O)(c2cc(F)ccc2F)[C@@H](C)c2nc(-c3ccc(C#N)cc3)cs2)c1 (stereo partly specified) | 94.9% | 98.8% | 14.7% | 8.15% | 23.3% | 0.721% | 37.7% | < 0% | < 0% | < 0% | < 0% | 29.6% |
| Nc1nc(NC2Cc3ccc(F)cc3C2)nc(N2CCCCC2)n1 (stereo unspecified) | 96% | 79.3% | 2.58% | 28.3% | 55.5% | 26.7% | 91% | 5.3% | < 0% | < 0% | 7.28% | 23.6% |
